About 79,000 compounds went through this panel and 15% of them were active in at least one assay; those are over-represented in the sample as a whole. A number with no mark means an inactive call. The source made the active and inactive calls. Rule as the data show it: active = growth inhibition above about 70%; inactive = the rest.
How the values were obtained:
[1] = NCI Yeast Anticancer Drug Screen. Data for the rad50 strain (AID 155);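 also: 0% = growth of vehicle-only cultures of the same strain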; settings: S. cerevisiae rad50 strain growth inhibition; at 50.0 µM; stronger effect = higher value
How it was run: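 Yeast carrying a defined DNA repair defect were exposed to test compounds, and growth was compared with vehicle-treated controls to give percent inhibition.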

[2] = NCI Yeast Anticancer Drug Screen. Data for the mec2-1 strain (AID 157); settings: S. cerevisiae mec2-1 strain, at 50.0 µM, stronger effect = higher value
How it was run: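 Vehicle-treated cultures served as reference for growth inhibition of compound-exposed mec2-1 yeast.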

[3] = NCI Yeast Anticancer Drug Screen. Data for the cln2 rad14 strain (AID 165);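 also: 0% = growth equal to vehicle treated cultures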; settings: S. cerevisiae cln2 rad14 strain, at 50.0 µM, stronger effect = higher value
How it was run: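 Each compound was tested on cln2 rad14 yeast. Inhibition of growth was calculated against vehicle-exposed controls.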

[4] = NCI Yeast Anticancer Drug Screen. Data for the bub3 strain (AID 167); settings: S. cerevisiae bub3 mutant strain, at 50.0 µM, stronger effect = higher value
How it was run: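 Compounds were applied to a genetically altered yeast strain carrying a cell-cycle control defect. Growth inhibition was scored against vehicle-treated controls.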

[5] = NCI Yeast Anticancer Drug Screen. Data for the mlh1 rad18 strain (AID 175); settings: S. cerevisiae mlh1 rad18 strain growth inhibition; at 50.0 µM; stronger effect = higher value
How it was run: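 Vehicle-treated cultures served as the reference for growth inhibition in a yeast strain carrying DNA damage repair alterations exposed to each compound.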

[6] = NCI Yeast Anticancer Drug Screen. Data for the sgs1 mgt1 strain (AID 161);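 also: 0% = growth of cultures given vehicle only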; settings: S. cerevisiae sgs1 mgt1 strain, at 50.0 µM, stronger effect = higher value
How it was run: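 Genetically altered yeast, compound exposure, growth inhibition relative to vehicle.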

| SMILES | growth inhibition [1] | growth inhibition [2] | growth inhibition [3] | growth inhibition [4] | growth inhibition [5] | growth inhibition [6] |
| --- | --- | --- | --- | --- | --- | --- |
| CC1(C)N=C(C2CCCN2C(=O)OCc2ccccc2)OC1=O (stereo not drawn) | -43% | -20.7% | -1.75% | 12.3% | -28.6% | – |
| O=C(CBr)c1ccc(S(=O)(=O)c2ccccc2)cc1 | 67.3% | 92.7% (active) | – | – | 78.3% (active) | 85% (active) |
| O=C(c1nc2ccc(Cl)cc2[nH]c1=O)C(O)c1ccccc1 (stereo not drawn) | 47.5% | 6.95% | 42.9% | 28.9% | 41.8% | – |
| COc1ccc2c(c1)C(=O)OCCC2 | 25.4% | 17.5% | 10.3% | -36.4% | -9.95% | – |
| c1ccc(C2=C([P+](c3ccccc3)(c3ccccc3)c3ccccc3)CCO2)cc1 | 99% (active) | 99.1% (active) | 98.2% (active) | 98.3% (active) | 98.8% (active) | – |
| O=C(c1ccccc1)c1ccc(N2CCOCC2)cc1 | -29.4% | -44.9% | 4.75% | -7.85% | -5.7% | – |
| CCN(/N=C1\CC2C=CCN(C2)C(=O)Cc2c1[nH]c1ccccc21)S(=O)(=O)c1ccc(C)cc1 (stereo not drawn) | 30.9% | 12.1% | 23.6% | 20.5% | 19.4% | – |
| CCC(CC)C(=O)OCCOCCOC | 30.2% | 11.8% | 7.9% | 23.6% | 36.9% | – |
| CC1=NN(C(=O)c2ccccc2O)C(=O)/C1=C/c1cccc([N+](=O)[O-])c1 | 47.8% | 26.9% | 28.1% | 61.1% | 33.8% | – |
| CCOC(=O)C(/C(=N\NC(=O)OC)C(=O)Nc1cc(OC)ccc1OC)c1cnc2ccccc2n1 (stereo not drawn) | -6.15% | -2.75% | 18.8% | 15.4% | 0.7% | – |
| CC(C)NS(=O)(=O)c1ccc(Cl)cc1 | 11.6% | 1.65% | 0.4% | -1.1% | 1.85% | – |
| OC12CC/C(=N/OCc3ccccc3)CC1c1ccccc12 (stereo not drawn) | 11.2% | -22.9% | -16% | -36.1% | 0.45% | – |
| CC(C)CC(NC(=O)OC(C)(C)C)C(=O)NC(Cc1c[nH]c2ccccc12)C(=O)NN (stereo not drawn) | 37.8% | 14.2% | 32.3% | 0.75% | 27.7% | – |
| IC1CCC2OC1CCC2I (stereo not drawn) | 2.8% | 1.75% | -8.35% | -5.05% | 11.8% | – |
| CCOc1ccc2[nH]c(C)c(CC(=O)O)c2c1 | -3.7% | -9.25% | -16.4% | 9.3% | -7.2% | – |
| O=P(c1ccccc1)(c1ccccc1)N1CC1c1ccccc1 (stereo not drawn) | 8.95% | 12.9% | -3.45% | 4.6% | 10.1% | – |
| c1ccc(Oc2ccc(-c3ccccc3)cc2)cc1 | -28.9% | -52.9% | -7.85% | -8.55% | -31.3% | – |
| CC(C)(C)c1ccc(OCCOCCCl)c(Cl)c1 | 17.1% | 15.4% | -19.9% | 8.65% | 15.2% | – |
| COC(=O)COC(=O)C1C(C(N)=O)N(CC(=O)OC)CCN1CC(=O)OC (stereo not drawn) | 0.2% | -0.9% | -7.35% | -3.9% | -5.95% | – |
| Cc1nn(C(N)=S)c(C)c1N=Nc1ccc(Cl)cc1 | 9.6% | -0.25% | -62.8% | -8.35% | 19.9% | – |

| SMILES | growth inhibition [1] | growth inhibition [2] | growth inhibition [3] | growth inhibition [4] | growth inhibition [5] | growth inhibition [6] |
| --- | --- | --- | --- | --- | --- | --- |
| CC[n+]1ccc2cc(OC)c(OC)cc2c1Cc1ccc(OC)c(OC)c1 | -18% | -5.55% | -34% | -1.2% | -16.1% | – |
| O=C1NC(=O)C(c2ccsc2)(c2cccs2)N1 (stereo not drawn) | 20.9% | -9.3% | – | – | -1.65% | 1% |
| CSC(SC)[P+](c1ccccc1)(c1ccccc1)c1ccccc1 | 94.1% (active) | 93.9% (active) | 93.5% (active) | 91.2% (active) | 93.5% (active) | – |
| COc1cc(C[C@H]2C(=O)OCC2Cc2ccc(OC)c(OC)c2)ccc1O (stereo partly drawn) | -39.1% | -60.6% | -5.2% | 2.05% | -22.3% | – |
| O=C1CN(Cc2ccc(Cl)cc2)CC(=O)N2CCCN12 | 20.8% | 8% | 18.2% | 10.8% | 16.4% | – |
| Oc1ccc(-c2c3ccccc3c(-c3ccc(OCCBr)cc3)c3ccccc23)cc1 | -24.2% | -9.75% | 4.65% | -11.3% | 7.4% | – |
| CCCC(=O)c1ccccc1 | 35.5% | 3% | 15% | 26.1% | 21.9% | – |
| COc1ccc(C(=O)c2ccccc2)c(O)c1 | 13.1% | 1.8% | 4.95% | 0.55% | 6.9% | – |
| O=C(O)C(=O)O.[NH-]CC(O)CN(CC(O)CO)c1ccccc1.[Pt+2] (stereo not drawn) | 23.2% | 1.35% | 21.7% | -1.45% | 11.1% | – |
| O=c1sc2ncccc2n1-c1ccc([N+](=O)[O-])cn1 | -3.4% | 10.4% | -18.4% | 11.9% | -6.55% | – |
| COc1cc2c(cc1C)C(C)(C)CCC2(C)C | 7.8% | -0.45% | -45.1% | 20.6% | 4.15% | – |
| CC(=O)NS(=O)(=O)c1ccc(NC(=O)COC(=O)c2cccc3c(=O)c4ccccc4[nH]c23)cc1 | -33.1% | 5% | 7.1% | -28.6% | -23.6% | – |
| Cc1cnc2[nH]c(-c3ccccc3)cc(=O)c2c1 | -6.7% | -12.6% | -23.2% | -8.25% | -48.5% | – |
| COc1cccc(/C=C2/C(=O)N(c3ccc([N+](=O)[O-])cc3)N=C2C)c1 | 34.5% | 5.1% | 11.9% | 14.3% | 43.9% | – |
| CCCCCC(O)(CCCC)CCCCC | -10.7% | -1.65% | 19.9% | 1.75% | 15.9% | – |
| CCOC(=O)CC(=O)Nc1cccc2sc3ncccc3c(=O)c12 | -35.4% | -52.6% | 15.4% | 0.7% | 0.2% | – |
| CC(=NNC(=S)Nc1ccccc1)c1cccc(C(C)=NNC(=S)Nc2ccccc2)n1 | -7.4% | -7.55% | 2.65% | -2.3% | 6.4% | – |
| CCOC(=O)CC(=O)c1ccc(Cl)cc1 | 15.1% | 12.9% | 6.95% | -12.8% | -7.65% | – |
| C/C(CC1CCCCC1)=N\NC(N)=O | 0.25% | 1.35% | 13.2% | -10.9% | -27.1% | – |
| COc1ccc(C(=O)c2ccccc2)c(N)c1 | 11.2% | – | -18.9% | -17.9% | 10.4% | -2.4% |

Source: PubChem BioAssay (NCI)
